Measured potencies and affinities stand elsewhere. Activity calls are given as the source filed them.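 The calls were made as follows: active = compounds lowering cell ATP signal with a fitted half-effect dose at most twice the top valid dose; inconclusive = flat curve with 30 to 70% signal loss, or bad fit; inactive = wrong direction, flat within 30%, or weaker than limit.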
Assay: HEK293 cell cytotoxicity, dose response, cytotoxicity control, cherry-picks, set 5 (AID 1053117);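 also: more negative means greater loss of ATP signal and more cytotoxicity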
Conditions: HEK293T viability, CellTiter-Glo ATP luminescence, 72 h; series mostly up to 26 µM

| SMILES | outcome |
| --- | --- |
| Cc1ccc(-c2nc3ncccc3o2)cc1NC(=O)c1ccco1 | inactive |
| C[C@@H]1CN([C@@H](C)CO)C(=O)c2cc(NC(=O)CCCN(C)C)ccc2O[C@H]1CN(C)Cc1ccc(-c2ccccc2)cc1 | inactive |
| C[C@@H]1CN([C@H](C)CO)C(=O)c2cc(-c3ccccc3)cnc2O[C@H]1CN(C)C(=O)c1cccc(F)c1 | inactive |
| COCC(=O)Nc1ccc2c(c1)C(=O)N(C)[C@@H]1CC[C@@H](CC(=O)NCc3ccccc3Cl)O[C@@H]1CO2 | inactive |
| CC(C)NC(=O)N(C)C[C@H]1Oc2ccc(NC(=O)CCN3CCOCC3)cc2C(=O)N([C@H](C)CO)C[C@@H]1C | inactive |
| CO[C@@H]1CN(C)C(=O)c2ccc(NC(=O)c3ccc(-c4ccccc4)cc3)cc2OC[C@@H](C)NC[C@@H]1C | inactive |
| Cc1ccc(NC(=O)COC(=O)c2cc(Cl)ccc2[N+](=O)[O-])c(C)c1 | inactive |
| C[C@@H](O)C#Cc1ccc2c(c1)O[C@@H](CN(C)C)[C@@H](C)CN([C@@H](C)CO)S2(=O)=O | inactive |
| C[C@H](O)C#Cc1ccc2c(c1)O[C@H](CN(C)C)[C@H](C)CN([C@H](C)CO)S2(=O)=O | inactive |
| O=C(Nc1ccccc1F)N1C[C@@H]2[C@H](c3ccccc31)[C@H](CO)N2C(=O)C1CCOCC1 | inactive |
| O=C(NCc1ccccc1)c1ccc(-c2cn[nH]c2)c2ccoc12 | inactive |
| CC(=O)Nc1cccc(-c2ccnc3c2CC(C)(C(=O)Nc2cccc(C(F)(F)F)c2)O3)c1 (stereo not drawn) | inactive |
| Cc1ccc(S(=O)(=O)N2CC[C@@H]3[C@H]2c2cc(-c4cccc(C(=O)N(C)C)c4)ccc2N[C@@H]3CO)cc1 | inactive |
| COC(=O)C[C@@H]1CC[C@@H]2[C@H](COc3ccc(NC(=O)Cc4cccs4)cc3C(=O)N2C)O1 | inactive |
| C[C@@H]1CN([C@H](C)CO)C(=O)c2cc(NC(=O)CCCN(C)C)ccc2O[C@H]1CN(C)Cc1ccc(-c2ccccc2)cc1 | inactive |
| O=C(Nc1ccccc1F)N1C[C@H]2[C@@H](c3ccccc31)[C@@H](CO)N2C(=O)C1CC1 | inactive |
| C[C@H](CO)N1C[C@H](C)[C@@H](CN(C)Cc2ccccc2)Oc2ncc(-c3ccccc3)cc2C1=O | inactive |

| SMILES | outcome |
| --- | --- |
| COC(=O)C[C@@H]1CC[C@H]2[C@@H](COc3ccc(NC(=O)Cc4cccs4)cc3C(=O)N2C)O1 | inactive |
| Cc1ccc([N+](=O)[O-])cc1NC(=O)CN(C(=O)c1ccccc1Cl)C1CCCCC1 | inactive |
| N#C[C@@H]1[C@@H](c2ccccc2C2=CCCCC2)[C@@H](CO)N1S(=O)(=O)c1ccccc1 | inactive |
| Nc1c(C(=O)NCc2ccco2)nnn1Cc1ccccc1 | inactive |
| CCOc1ccccc1NC(=O)c1c(NC(=O)CCC(=O)O)sc2c1CCCCC2 | inactive |
| COc1ccc(-c2oc3ncnc(NCCCN4CCOCC4)c3c2-c2ccc(OC)cc2)cc1 | inactive |
| C[C@@H]1CN([C@H](C)CO)C(=O)c2cc(-c3ccccc3)cnc2O[C@H]1CN(C)Cc1ccccc1 | inactive |
| COc1ccc(C)cc1N(CC(=O)Nc1cccc(N(C)S(C)(=O)=O)c1)S(C)(=O)=O | inactive |
| O=C(CC1Nc2ccccc2NC1=O)Nc1ccc2c(c1)OCO2 (stereo not drawn) | inactive |
| CCCCNC(=O)Nc1nc2ccc(CC)cc2s1 | inactive |
| COc1ccc(Cl)cc1NC(=O)CSc1nc(Nc2ccccc2)nc(N2CCOCC2)n1 | inactive |
| C[C@H](O)C#Cc1ccc2c(c1)O[C@@H](CN(C)C)[C@H](C)CN([C@H](C)CO)S2(=O)=O | inactive |
| C[C@H](CO)N1C[C@H](C)[C@H](CN(C)C)Oc2cc(C#C[C@@H](C)O)ccc2S1(=O)=O | inactive |
| O=C(CCC(=O)c1cccs1)NCc1cccnc1 | inactive |
| Cn1cnc(S(=O)(=O)N2CCN(c3ccccc3)CC2)c1 | inactive |
| Cc1cccc(NC(=O)c2ccc(C3SCC(=O)N3CCc3ccccc3)cc2)c1 (stereo not drawn) | inactive |
